Measured values as given in the supplement of paper PMC12350171.
Structures can show the parent of a compound that is named as a salt. Values without a mark were called inactive.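 Rule for the calls: active = normalised median growth AUC below 0.1 of DMSO control; inactive = AUC 0.1 or higher.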

system: S. enterica typhimurium WT; experiment: growth AUC normalised to DMSO control (median) (fraction of control); higher = less growth inhibition, active = hit call of the paper; conditions: 20 µM
Outline: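 Anaerobic growth was tracked hourly at OD578 for 24 h in 96-well plates of mGAM seeded at OD578 0.01 with each approved-drug library compound at 20 μM and 1% DMSO. Strains had first been passaged twice overnight without oxygen. Three biological replicates were run. The reported median is the area under the curve, calculated by the trapezoidal rule on curves truncated at entry into stationary phase and normalised to vehicle wells on the same plate.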
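Note: active when median AUC fell below 0.1.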

Point of comparison: `CC(=O)Oc1c(C)cccc1C(=O)O` [Cresopirine], “growth AUC normalised to DMSO control” value 0.998. Against it:
- CC(=O)Oc1ccc(C(c2ccc(OC(C)=O)cc2)c2ccccn2)cc1 [Bisacodyl] — higher, 1.01
- O=C(O)c1cc(/N=N/c2ccc(S(=O)(=O)Nc3ccccn3)cc2)ccc1O [Sulfasalazine] — higher, 1.01
- COc1ccc2c(c1)c(CC(=O)O)c(C)n2C(=O)c1ccc(Cl)cc1 [Indomethacin] — higher, 1.01
- O=P(O)(O)C(O)(Cc1cccnc1)P(=O)(O)O [Risedronic acid monohydrate] — higher, 1.01
- COc1ccc(C(=O)CC(=O)c2ccc(C(C)(C)C)cc2)cc1 [Avobenzone] — lower, 0.992
- C[C@]12CC[C@@H]3c4ccc(O)cc4CC[C@H]3[C@@H]1C[C@@H](O)[C@@H]2O [Estriol] — higher, 1
- CC1=C(C)C(=O)C(C(CCCCCC(=O)O)c2ccccc2)=C(C)C1=O (configuration not stated) [Seratrodast] — higher, 1.01
- CC(=O)[C@H]1CC[C@H]2[C@@H]3CCC4=CC(=O)CC[C@]4(C)[C@H]3CC[C@]12C [Progesterone] — higher, 1.02
- OCCN1CCN(CC/C=C2/c3ccccc3Sc3ccc(C(F)(F)F)cc32)CC1 [Flupentixol dihydrochloride cis-(Z)] — higher, 1.01
- O=C(O)c1cccnc1 [Niacin] — higher, 1.02
- Cc1cn([C@H]2C[C@H](N=[N+]=[N-])[C@@H](CO)O2)c(=O)[nH]c1=O [Zidovudine] — lower, 0.304
